Pf growth 96h: Primary qHTS for delayed death inhibitors of the malarial parasite plastid, 96 hour incubation; P. falciparum luciferase reporter growth, 96 h; hit rate 6.9% among 320,000; Potency, µM (titrated, usually from 28.7 µM), without a hit: at the highest dose activity change, negative = inhibition, most hits filed as inhibitors; active = well fitted inhibition curve with a large enough effect; inconclusive = small, poorly fitted or top-dose-only effect, or another doubt; inactive = no such curve, though single readings can be large or run the other way; note: % is set by controls: 0 for no effect and ±100 for the full control effect
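P. falciparum expressing integrated firefly luciferase, in erythrocytes at 2% hematocrit, 0.05% parasitemia, incubated with compounds 96 h at 37 C, 5% CO2. Growth inhibition read as loss of luminescence; two-generation exposure targets delayed-death apicoplast inhibitors.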
Pf growth 48h: Primary qHTS for delayed death inhibitors of the malarial parasite plastid, 48 hour incubation; P. falciparum luciferase growth in erythrocytes, 48 h; Potency, µM (top dose mostly 28.7 µM), for the others: at the highest dose activity change, negative = inhibition, most hits filed as inhibitors; hit rate 5.9% among 310,000; AID 504832, 2011; active = well fitted inhibition curve with a large enough effect; inconclusive = small, poorly fitted or top-dose-only effect, or another doubt; inactive = no such curve, though single readings can be large or run the other way; note: % is set by controls: 0 for no effect and ±100 for the full control effect
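Erythrocytes infected with P. falciparum carrying an integrated firefly luciferase reporter (2% hematocrit, 0.1% parasitemia final) were exposed to compounds in RPMI 1640 with 0.5% Albumax at 37 C, 5% CO2. Growth inhibition was scored as reduced luminescence.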
NS1 function inh: qHTS Assay for Inhibitors of Influenza NS1 Protein Function. AID 2326, 2010. hit rate 0.4% among 270,000. Potency, µM (doses to about 46.1 µM), for the others: top-dose activity, positive = more growth; note: actives are rising curves; nearly all actives have a fitted effect of over 50% in size
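In this qHTS, NS1 from influenza A is expressed in budding yeast, where it slows growth. Cells are switched from glucose to 2% galactose medium (pH 6.0, -URA), treated with compound, and growth recovery is read at OD600.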
SARS PLP yeast: qHTS of Yeast-based Assay for SARS-CoV PLP. S. cerevisiae expressing SARS-CoV PLpro, growth rescue. Potency, µM (highest dose often 32.9 µM), for the others: top-dose activity, positive = growth rescue, actives largely listed as activators. hit rate 0.19% among 330,000. AID 485353, 2010; note: 0% is about no effect; nearly all actives have a fitted effect of over 55% in size
* = called active by the depositor; ? = inconclusive; · = no result shown; [ ] = another dose, or the depositor's remark. Most compounds without a hit are left out; they make up all but 10% or so of the library. Unless noted, calls come from the whole dose curve. Potency is the fitted concentration of half-maximal effect.

SMILES | Pf growth 96h | Pf growth 48h | NS1 function inh | SARS PLP yeast
Cc1c(NC(=O)NCCN2C(=O)C3C4C=CC(C4)C3C2=O)c(=O)n(-c2ccccc2)n1C (stereo not drawn) | 15µM* | · | -1% | 3%
COc1cccc(C(=O)C[n+]2cccc3cc(OC)ccc32)c1 | ? | 10µM* | · | -1%
CC1CN=C(N(C(=O)Nc2ccccc2)C(C)c2ccccc2)S1 (stereo not drawn) | -20% | ? | 3% | 0%
COc1ccc2nc(NC(=O)C3CCCN(S(=O)(=O)c4c(C)noc4C)C3)sc2c1 (stereo not drawn) | 48% | ? | -31% | -3%
Cc1ccc(C)c(N(CC(=O)Nc2ccccc2C(=O)NCc2ccco2)S(=O)(=O)c2ccccc2)c1 | 155% | 12µM* | ? | 4%
Cc1cc2c(cc1C)C(c1ccccc1OC(C)C)CC(=O)N2 (stereo not drawn) | ? | ? | -45% | -4%
C/C(=N/NS(=O)(=O)c1ccccc1)c1c[nH]c2ccccc12 | ? | 17% | -10% | 5%
O=c1c2ccccc2c(-c2cccc(C(F)(F)F)c2)nn1-c1ccccc1 | 9.3µM* | ? | 5% | 1%
COc1cc(OC)cc(-c2c(C#Cc3ccsc3)c3cc(-c4cccc5[nH]cc(C=O)c45)ccc3n2C)c1 | · | · | · | 14%
COc1ccc(CN2C(=S)NC(C)(C)CC2(C)O)cc1 (stereo not drawn) | -11% | -5% | 10% | 5%
O=C(N/N=C/c1ccccc1O)NC12CC3CC(CC(C3)C1)C2 | 2.6µM* | 1.2µM* | -6% | -3%
COc1ccccc1-c1c(C(F)(F)F)oc2cc(OCC(=O)Nc3ccccc3C(F)(F)F)ccc2c1=O | 5.2µM* | ? | 12% | -9%
CC1=C(C(=O)OC(C)C)C(c2ccc(Cl)cc2)n2c(s/c(=C\c3ccc(OCC(=O)O)cc3)c2=O)=N1 (stereo not drawn) | 7.4µM* | 12µM* | ? | 1%
O=C(O)c1ccc(S(=O)(=O)N[C@@H](Cc2ccc(O)cc2)C(=O)O)cc1 | 3% | 12% | · | 3%
Cc1nc(NC2=NCN(Cc3ccco3)CN2)nc2ccccc12 | 1.9µM* | -20% | 0% | 8%
CC(C)[C@H](Nc1ccc(S(=O)(=O)N2CCOCC2)cc1[N+](=O)[O-])C(=O)OCC(=O)N(C(C)C)C(C)C | 5.2µM* | ? | -14% | 5%
COc1cc(/C=C(\C#N)c2nn(CCO)c(N)c2C#N)cc(OC)c1OC | -15% | 7.4µM* | -2% | 7%
O=C(OCC(=O)N1CCN(C(=O)c2ccco2)CC1)c1ccc(Cl)nc1 | · | · | · | -4%
CC(COc1ccccc1)NC(C)C(O)c1ccc(O)cc1 (stereo not drawn) | ? | -14% | -8% | -4%
CCCCn1c(C)cc2c(c1=O)[C@H]1O[C@](CCCC)(Cc3c1ccc1ccccc31)O2 | 6%[5.75 µM] | -20%[5.75 µM] | -3% | 1%[6.58 µM]
Cc1cc(C)nc(NC(N)=NCCc2c[nH]c3ccccc23)n1 | 22% | ? | 0% | 0%
COc1ccc(C(=O)N2CCN(c3ccc([N+](=O)[O-])c(NCCc4ccc(OC)c(OC)c4)c3)CC2)cc1 | 4.7µM* | 10µM* | 5% | 4%
O=C(COc1cccc(C(F)(F)F)c1)NCC(c1ccco1)N1CCCCC1 (stereo not drawn) | ? | 15µM* | · | 0%
CN(C)CCNC(=O)/C(=C/c1ccc(-c2cccc([N+](=O)[O-])c2)o1)NC(=O)c1ccccc1 | ? | 13µM* | 8% | 26%
CCOc1ccc(-c2c(=O)n(OCc3ccc([N+](=O)[O-])cc3)c3ccccc3[n+]2[O-])cc1 | 12µM* | 40% | 29% | 3%
SMILES | Pf growth 96h | Pf growth 48h | NS1 function inh | SARS PLP yeast
Fc1ccc(Sc2nc(-c3ccccc3)nnc2C(F)(F)F)cc1 | 13µM* | 8.3µM* | 1% | -1%
Cc1ccsc1C(=O)N(C)CC(=O)N(CC(C)C)c1c(N)n(CC(C)C)c(=O)[nH]c1=O | 5% | -15% | · | 1%
Cc1cccc(NC(=O)c2cccnc2)c1 | -10% | 74% | -19% | 10%
C=CCN(CC=C)C(=S)NC(=O)/C=C/c1ccc(C)cc1 | ? | -19% | 14% | ?
O=C(CN(c1ccc(Cl)cc1)S(=O)(=O)c1ccc(Cl)c([N+](=O)[O-])c1)NCCc1ccc(F)cc1 | 12µM* | ? | 10% | 4%
Cc1cc(C)cc(C(=O)Nc2ccc(N3CCCC3)cc2)c1 | 13% | -17% | 2% | 0%
COc1ccc(C(=O)C[n+]2ccc3ccccc3c2C)cc1 | ? | ? | -4% | -2%
CCOc1ccccc1N1CCN(C(=O)C(F)(F)F)CC1 | 0% | · | -1% | -2%
CCOC(=O)c1cc2c(nc1NC(=S)Nc1ccccc1)CC(C)(C)OC2 | 10µM* | -13% | 13% | -1%
CCOC(=O)C1CCN(Cc2ccc(OC)c(OCc3ccccc3)c2)CC1 | 12µM* | 30% | -4% | -3%
C=C1CCC[C@]2(C)C[C@H]3OC(=O)C(CNC(C)(CO)CO)[C@H]3CC12 (stereo partly drawn) | ? | · | 1% | 0%
CCOC(=O)C1CCN(C(=O)CSc2cc(=O)n(CC)c3ccccc23)CC1 | 0.0033µM* | -28% | -3% | -2%
CC(=O)c1ccc(NC(=O)CS(=O)(=O)c2cn(CC(=O)N3CCOCC3)c3ccccc23)cc1 | ? | 27% | 1% | 4%
O=C(OC[C@H]1O[C@@H](OC(=O)c2cc(O)c(O)c(OC(=O)c3cc(O)c(O)c(O)c3)c2)[C@H](OC(=O)c2cc(O)c(O)c(OC(=O)c3cc(O)c(O)c(O)c3)c2)[C@@H](OC(=O)c2cc(O)c(O)c(OC(=O)c3cc(O)c(O)c(O)c3)c2)[C@@H]1OC(=O)c1cc(O)c(O)c(OC(=O)c2cc(O)c(O)c(O)c2)c1)c1cc(O)c(O)c(OC(=O)c2cc(O)c(O)c(O)c2)c1 | 9.3µM* | ? | · | 4%
Cc1nc2ccn(Cc3ccccc3)c(=O)c2cc1C(=O)N1CCN(c2ccccc2)CC1 | 78% | -10% | 6% | -9%
COc1ccc(C(=O)NC(C)CCCC(C)(C)O)cc1OC1CCN(C(C)=O)CC1 (stereo not drawn) | 7.4µM* | -4% | 0% | 4%
COc1ccc(NC(=O)COc2coc(CN3CCc4ccccc43)cc2=O)cc1 | 6% | 4% | · | -8%
COC(=O)c1c(NC(=O)COC(=O)CC(NC(C)=O)c2ccccc2)sc(C)c1C (stereo not drawn) | 0% | -15% | · | -8%
COc1ccc(C(C(=O)NC(C)(C)C)N(C(=O)CCC(=O)Nc2cc(C)on2)c2cccc(C)c2C)cc1 (stereo not drawn) | ? | ? | -1% | 0%
Cc1ccc(CC(=O)Nc2ccc(C(=O)N3CCOCC3)cc2)cc1 | 36% | 6% | 10% | 1%
CCSc1cc(N2CC(C)OC(C)C2)nc(-c2ccccc2Cl)n1 (stereo not drawn) | · | 2.1µM* | ? | -24%
Cc1ccc(NC(=O)CCCn2nc(C)c3c(C)n(-c4ccccc4)nc3c2=O)c(Cl)c1 | 43% | ? | -10% | 7%
Cn1c(CNC(=O)CNC(=O)c2ccccc2)cc(=O)n(C)c1=O | 17% | 21% | 7% | -3%
CCC1=C(OC(=O)N(CC)CC)N2C(=O)OC(=NCC(=O)OC)[C@]2(C)[C@H]2C1=CC[C@H]1C(=O)N(C)C(=O)[C@H]12 | 54% | 31% | 0% | 1%
COc1ccc(O)c(/C=N/NC(=S)Nc2cccnc2)c1 | 0.52µM* | ? | · | 22%
c1ccc2c(c1)[nH]c1c(N3CCCC3)ncnc12 | 2.6µM* | ? | -10% | 2%
CCOc1ccc2c(c1)C(C)=CC(C)(C)N2C(=O)Nc1ccccc1 | 15µM* | · | 4% | 4%

Bioassay records deposited in PubChem by National Center for Advancing Translational Sciences (NCATS).
